Luciferase inh: inhibitors of firefly (Photinus pyralis) luciferase; P08659; purified P. pyralis luciferase, luminescence, biochemical; AID 1347043; Potency, µM (doses to about 115 µM), usual class: inhibitors; actives 2.5% (n = 76,000); further: nearly all actives have a fitted effect of over 65% in size
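Purified 10nM P. pyralis luciferase with 10uM D-luciferin and 10uM ATP in 50mM Tris acetate pH 7.5, 10mM Mg acetate, 0.01% Tween-20, 0.05% BSA. qHTS titration; luminescence read by CCD imager.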
HEK cytotox: HEK 293 cell cytotoxicity; AID 1345083; Potency, µM (doses to about 115 µM), without a hit: at the top dose activity change, negative = cytotoxicity, usual class: inhibitors; HEK 293 viability, ATP luminescence (CellTiter-Glo), 48-72 h; actives 6.6% (n = 94,000); further: nearly all actives have a fitted effect of over 60% in size
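Cells seeded first (HEK 293, 250 cells/well), then compound added by pintool. Incubation ran 48 or 72 hr at 37 degree Celsius. CellTiter-Glo was added and luminescence imaged after 10 min at room temperature.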
GPT2 inh: GPT2 alanine aminotransferase inhibition; AID 1671188; Potency, µM (top dose mostly 57.7 µM), for inactives: at the highest dose activity change, negative = inhibition, most hits filed as inhibitors; Recombinant GPT2, coupled pyruvate oxidase/HRP Amplex Red fluorescence; actives 0.25% (n = 100,000); Q8TD30; further: nearly all actives have a fitted effect of over 60% in size
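Recombinant GPT2 (10ng/uL) with 250uM a-KG and 2mM L-alanine, 30 min at room temperature, in HEPES pH 7.5 buffer. Pyruvate detected by pyruvate oxidase/HRP/Amplex Red fluorescence after 30 min in the dark; AOA (50uM) as positive control.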
hNpr1 antagonist: antagonists of human natriuretic peptide receptor Npr1. P16066. HEK293 hNpr1 GloSensor cGMP, ANP-stimulated luminescence. Potency, µM (doses to about 46.3 µM), without a hit: at the top dose activity change, negative = inhibition, hits mostly inhibitors. actives 1.6% (n = 76,000); calls by dose curve; further: nearly all actives have a fitted effect of over 60% in size
Target sequence (P16066 whole entry, looked up): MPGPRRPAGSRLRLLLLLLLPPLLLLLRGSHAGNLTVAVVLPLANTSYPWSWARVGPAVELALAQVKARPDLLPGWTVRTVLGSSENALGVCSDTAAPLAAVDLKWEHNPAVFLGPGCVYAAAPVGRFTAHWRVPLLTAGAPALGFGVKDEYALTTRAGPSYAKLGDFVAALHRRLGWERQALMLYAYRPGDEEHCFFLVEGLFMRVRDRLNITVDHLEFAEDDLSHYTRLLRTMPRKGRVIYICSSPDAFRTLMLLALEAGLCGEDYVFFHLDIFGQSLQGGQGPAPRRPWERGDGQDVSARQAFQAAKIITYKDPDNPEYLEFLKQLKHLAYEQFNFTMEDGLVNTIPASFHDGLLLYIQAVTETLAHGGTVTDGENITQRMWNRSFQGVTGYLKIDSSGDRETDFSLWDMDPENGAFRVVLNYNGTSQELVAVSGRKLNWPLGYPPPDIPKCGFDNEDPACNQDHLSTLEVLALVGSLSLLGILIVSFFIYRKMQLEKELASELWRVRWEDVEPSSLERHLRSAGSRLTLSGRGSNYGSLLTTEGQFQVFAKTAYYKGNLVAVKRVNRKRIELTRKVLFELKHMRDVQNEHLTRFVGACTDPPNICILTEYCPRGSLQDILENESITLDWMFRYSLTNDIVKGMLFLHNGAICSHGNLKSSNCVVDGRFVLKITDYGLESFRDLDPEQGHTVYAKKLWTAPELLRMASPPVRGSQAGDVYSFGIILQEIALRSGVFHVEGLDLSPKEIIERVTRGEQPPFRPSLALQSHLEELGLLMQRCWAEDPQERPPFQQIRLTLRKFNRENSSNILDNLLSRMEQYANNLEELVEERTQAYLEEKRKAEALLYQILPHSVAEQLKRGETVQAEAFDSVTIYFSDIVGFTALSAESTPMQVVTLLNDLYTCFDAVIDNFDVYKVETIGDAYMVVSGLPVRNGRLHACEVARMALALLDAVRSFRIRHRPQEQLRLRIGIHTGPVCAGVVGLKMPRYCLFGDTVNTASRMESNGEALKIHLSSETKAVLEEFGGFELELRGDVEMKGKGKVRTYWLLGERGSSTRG
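HEK293 cells stably expressing human Npr1 and cGMP GloSensor pGS-40F, loaded 2 h with 2% GloSensor reagent, given compound 30 min at room temperature. Luminescence read before and 20 min after 0.1 nM hNppA.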
3T3 cytotox: NIH 3T3 cell cytotoxicity | NIH 3T3 viability, CellTiter-Glo ATP luminescence, 48-72 h | Potency, µM (top dose mostly 96.7 µM), inactives show at the top dose activity change, negative = cytotoxicity, most hits filed as inhibitors | actives 4.3% (n = 94,000); further: nearly all actives have a fitted effect of over 55% in size
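Cytotoxicity was measured by CellTiter-Glo ATP luminescence after 48 or 72 h compound exposure at 37 °C. Mouse NIH 3T3 fibroblasts were seeded at 400 cells/well and dosed by 23 nL pin transfer.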
Starred values were filed as active, the others as inactive; i = inactive; ? = inconclusive; . = no result given; [ ] = another dose, or the depositor's remark. The list is not random: actives were taken first. Their share in the collection is about 10%. Unless noted, the call rests on the fitted dose curve; in most records, active means well fitted curve in the direction sought with a large enough effect; inconclusive means small, poorly fitted or top-dose-only effect, or another doubt; inactive means no such curve, though single readings can be large; an effect the other way counts as inactive or inconclusive. On the % scale 0 is the no-effect control and ±100 the full control effect; potency means the concentration at half of the fitted maximal effect.

SMILES | Luciferase inh | HEK cytotox | GPT2 inh | hNpr1 antagonist | 3T3 cytotox
Cc1nonc1CN1CCN(c2cc(C3CC(N)C3)nc(N)n2)CC1 (centres undefined) | i | -18% | i | 2% | -15%
O=C(Cc1ccc(N(Cc2cccc(F)c2)C(=O)c2ccco2)cc1)NCc1ccco1 | i | 89µM* | -4% | 0% | ?
Cc1nn(-c2ccccc2)c2c1C(C)N(C1CCCN(C(=O)N(C)C)C1)C2=O (centres undefined) | . | ? | . | . | -19%
Cn1cc(CN2C[C@H](C(=O)Nc3ccncn3)C[C@H]2c2cccc(C(F)(F)F)c2)cn1 | i | ? | -7%[88.5 µM] | -15%[70.6 µM] | ?
Cc1nn(-c2ccccc2)c2c1C(C(C)C)N(C1CCCN(C(=O)Cc3ccc(F)cc3)C1)C2=O (centres undefined) | . | 25µM* | . | . | ?
CCn1c2c(c(=O)n1Cc1ccccc1)CCN(C(=O)COc1ccccc1)C2 | i | 5%[172 µM] | -1%[88.5 µM] | 2%[70.6 µM] | 50µM*
CNC(=O)c1c[nH]c2cccnc12 | . | -40%[230 µM] | i | . | -44%[174 µM]
Cc1noc(-c2cn(C3CCN(C(=O)C4(c5ccccc5)CC4)CC3)nn2)n1 | i | -10% | i | 0% | -37%
O=C(NC1CCCC1)N1CCN(c2nccc(Nc3ccccc3Cl)n2)CC1 | . | 40µM* | 4% | . | ?
CC1(CNc2ccccc2)COc2ccc(C(=O)Nc3ccc4[nH]ccc4c3)cc2N1 (centres undefined) | 10µM* | ? | -6%[88.5 µM] | -28%[70.6 µM] | 40µM*
COc1ccc(C(=O)N2CCC3(CC2)OC(=O)N(Cc2ccccc2)C3(C)c2cccnc2)cc1 (centres undefined) | i | i | -12% | 5% | ?
Cc1ccsc1CN1CC(Oc2ccc(-c3noc(C4CCOCC4)n3)cc2)C1 | . | 20µM* | i | . | 40µM*
Fc1ccccc1-c1cnc2n[nH]c(-c3ccccc3)c2n1 | i | 112µM* | 4%[88.5 µM] | -19%[70.6 µM] | 89µM*
O=C(NC1CC1)c1ccccc1OCC1CCCN(CC2=Cc3ccccc3OC2)C1 (centres undefined) | i | 40µM* | i | ? | ?
COc1ccc2nc(C[C@@H]3C[C@@H](C(C)C)[C@H](CNC(=O)Nc4ccc(F)cc4)C=C3C)[nH]c2c1 | i | 28µM* | -9% | -30% | 40µM*
CCCN(C)C(=O)Cc1ccc(N(Cc2ccc(F)cc2)C(=O)c2ccco2)cc1 | i | ? | i | -12% | ?
COc1ccnc(-c2nnc3ccc(N4C[C@@H](C)O[C@@H](C)C4)nn23)c1 | i | ? | 0%[88.5 µM] | 6%[70.6 µM] | 32µM*
Cc1ccsc1C(=O)NC1CCN(c2cc(-c3ccccc3)[nH]n2)C1 (centres undefined) | i | ? | -30% | -10% | -24%
Cc1cnc(C2CCOCC2)n1CC1CCN(C(=O)C2CC2)CC1 | i | i | ? | -1% | i
CCc1nc2c(c(-c3ccc(O)cc3)n1)CN(C(=O)Cc1cccc(Cl)c1)CC2 | . | ? | i | . | ?
O=C(C[C@@H]1CCNC[C@@H]1Cc1cc(COc2ccccc2)on1)NCc1cccs1 | i | ? | -5%[88.5 µM] | -13%[70.6 µM] | ?
COc1cc(CN2CC[C@H](c3nc4ccccc4o3)C2)cc(OC)c1OC | i | 71µM* | -2%[88.5 µM] | -23%[70.6 µM] | ?
COCCOc1ccc(-c2noc([C@@H]3CCCN3C3CCCCC3)n2)cn1 | i | 100µM* | -1%[88.5 µM] | 1%[70.6 µM] | -9%[174 µM]
CCn1cc(S(=O)(=O)N2C[C@@H](C(N)=O)[C@H](c3nc(C)no3)C2)cn1 | i | 1% | i | -2% | -2%
CCn1c2c(c(=O)n1Cc1ccccc1)CCN(Cc1cncc(OC)c1)C2 | i | 4%[172 µM] | i | 1%[70.6 µM] | 79µM*
SMILES | Luciferase inh | HEK cytotox | GPT2 inh | hNpr1 antagonist | 3T3 cytotox
NCCn1cc(C(=O)N2CC[C@@H](c3ccc4c(c3)OCO4)[C@H](O)C2)nn1 | i | -1% | i | -8% | ?
Cc1ccc(O)c(CN2CC[C@@H](c3ccc4ccccc4c3)[C@H](O)C2)n1 | i | 45µM* | -7% | ? | ?
O=C(NCCc1cccs1)c1cc2n(n1)CC(c1ccc(Cl)cc1)OC2 (centres undefined) | i | ? | i | ? | ?
Cc1cccc(CC(=O)N2CCC[C@H](n3c(=O)n(Cc4ccccc4)c4cccnc43)C2)c1 | i | 40µM* | i | ? | ?
CC1=C[C@@H](CN2CCN(c3ccc(F)cc3)CC2)[C@H](C(C)C)C[C@H]1Cc1nnc(-c2cncn2C)o1 | i | 22µM* | i | -2% | ?
Cc1ccc(-c2cn3c(n2)N(C(=O)c2nc4ncccn4n2)CCC3)cc1 | i | 40µM* | 2% | 5% | -16%
CNC(=O)[C@@H]1CN(C(=O)c2cocn2)C[C@H]1COC | i | -18% | i | 1% | 4%
Cc1cc(NC(=O)c2ccc3c(c2)N(C)C2CCCCN2C3=O)ccc1Cl (centres undefined) | 25µM* | ? | i | -1% | -24%
COc1ccc(F)cc1-c1ccc(CN2CCC(NC(=O)NC3CCCC3)C2)cc1 (centres undefined) | . | 20µM* | . | . | 13µM*
Cc1ccc(-c2cnc3n[nH]c(-c4ccccc4)c3n2)cc1 | i | 32µM* | 1%[88.5 µM] | -14%[70.6 µM] | ?
CCc1cccc2c(C(CC(=O)NCCC(C)C)c3cccc(OC)c3OC)c[nH]c12 (centres undefined) | i | 45µM* | ? | -1% | ?
c1ccc(CN2Cc3[nH]cnc3C[C@H]2c2nc(-c3ccccc3)no2)cc1 | i | 71µM* | ? | -17%[70.6 µM] | ?
O=C(NCc1cc(F)cc(F)c1)C1CCN(C(=O)c2ncn3c2COC(c2ccc(F)cc2)C3)CC1 (centres undefined) | ? | -19% | i | -1% | 0%
COc1ccc(-c2cccc(C(=O)NCc3ccc(F)cc3)c2)nn1 | . | 89µM* | . | . | ?
O=C(c1nnn2c1COC(c1ccc(Cl)cc1)C2)N1CCN(C(=O)C2(c3ccccc3)CC2)CC1 (centres undefined) | i | 22µM* | -14% | ? | 28µM*
O=C(NCCC1=CCCCC1)C1CCN(C(=O)c2ncn3c2COC(c2ccc(Cl)cc2)C3)CC1 (centres undefined) | ? | ? | i | -2% | -24%
COc1ccc(OCc2nc(C3CN(C(=O)Cc4ccccc4F)C3)no2)cc1 | i | ? | i | -18% | ?
OCC1CN(c2ncccn2)CC12CCN(Cc1cccc3[nH]ccc13)CC2 (centres undefined) | i | 79µM* | i | -11% | ?
Cc1cccc(CN2CCCC(c3nc(-c4cccnc4)no3)CCNC(=O)CC2)c1 (centres undefined) | i | ? | -3% | -3% | ?

Screening results from PubChem.
